Rows were chosen to be rich in hits. Some 19% of all compounds tested hit in one or more screens of this group.
TDP1 cell noCPT = qHTS for Inhibitors of human tyrosyl-DNA phosphodiesterase 1 (TDP1): qHTS in cells in absence of CPT | DT40 Tdp1-/- hTDP1 cells, no CPT, ATP luminescence, 48 h | Potency, µM (top dose mostly 46.2 µM), hits mostly inhibitors | actives 15% (n = 420,000); further: nearly all actives have a fitted effect of over 55% in size
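Camptothecin absent (DMSO only). Human TDP1-complemented DT40 knockout cells, 400 cells/well, 37 °C for minimum 48 hr; ATP measured via CellTiter-Glo, 30 min dark incubation, luminescence.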
TDP1 inh = qHTS Assay for Inhibitors of Tyrosyl-DNA Phosphodiesterase (TDP1). AID 485290, 2010. actives 0.28% (n = 350,000). Potency, µM (titrated, usually from 130 µM), hits mostly inhibitors. Tyrosyl-DNA phosphodiesterase 1 (Homo sapiens), Q9NUW8. recombinant TDP1, AlphaScreen DNA substrate cleavage; further: nearly all actives have a fitted effect of over 40% in size
Target sequence (Q9NUW8 whole entry, looked up): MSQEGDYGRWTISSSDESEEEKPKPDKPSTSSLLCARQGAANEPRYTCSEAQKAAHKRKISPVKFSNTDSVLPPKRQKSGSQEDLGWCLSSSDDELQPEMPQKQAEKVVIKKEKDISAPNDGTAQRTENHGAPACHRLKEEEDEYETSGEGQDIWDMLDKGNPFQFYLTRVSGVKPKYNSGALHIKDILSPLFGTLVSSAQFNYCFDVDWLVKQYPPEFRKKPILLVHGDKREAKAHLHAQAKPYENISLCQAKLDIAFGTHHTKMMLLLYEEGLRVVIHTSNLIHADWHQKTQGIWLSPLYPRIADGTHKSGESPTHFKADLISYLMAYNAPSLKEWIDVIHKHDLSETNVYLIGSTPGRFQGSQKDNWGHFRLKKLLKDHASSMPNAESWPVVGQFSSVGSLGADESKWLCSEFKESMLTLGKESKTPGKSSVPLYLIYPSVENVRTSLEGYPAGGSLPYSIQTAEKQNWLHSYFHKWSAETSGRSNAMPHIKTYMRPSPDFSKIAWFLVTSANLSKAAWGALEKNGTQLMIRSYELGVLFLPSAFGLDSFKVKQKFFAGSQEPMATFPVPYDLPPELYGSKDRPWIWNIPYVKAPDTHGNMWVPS
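Tdp1 1 nM final; 15 min RT w/ cpd; substrate 15 nM, 5 min; beads 10 ug/ml, 10 min; AlphaScreen read. Neg ctrl: no enzyme.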
VP16 counter = VP16 counterscreen qHTS for inhibitors of ROR gamma transcriptional activity; Drosophila S2 Gal4-VP16 UAS-luciferase, luminescence, 20 h; Potency, µM (series often up to 53.6 µM), usual class: inhibitors; actives 3.5% (n = 310,000); AID 2546, 2010;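 further: Gal4-VP16 expression switched on by copper sulfate through the metallothionein promoter; nearly all actives have a fitted effect of over 50% in size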
DT40 TDP1 CPT = qHTS for Inhibitors of human tyrosyl-DNA phosphodiesterase 1 (TDP1): qHTS in cells in presence of CPT | AID 686979, 2013 | chicken DT40 Tdp1-/-;hTDP1 cells + 20 nM CPT, ATP luminescence, 48 h | actives 12% (n = 420,000) | Potency, µM (series often up to 46.2 µM), hits mostly inhibitors; further: nearly all actives have a fitted effect of over 55% in size
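Chicken DT40 Tdp1-/- cells complemented with human TDP1, 400 cells/well, exposed to compounds plus 20 nM camptothecin for at least 48 h at 37 C; viability read as ATP content by CellTiter-Glo luminescence.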
RORg inh = qHTS for inhibitors of ROR gamma transcriptional activity | Nuclear receptor ROR-gamma (Mus musculus), P51450 | Drosophila S2 Gal4-RORgamma UAS-luciferase reporter, 20 h | actives 5.4% (n = 310,000) | Potency, µM (top dose mostly 53.6 µM), usual class: inhibitors | AID 2551, 2010; further: nearly all actives have a fitted effect of over 60% in size
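Schneider cells (Drosophila), stable Gal4 DBD–ROR gamma + UAS-luc; 1 hr cmpd preincubation; Cu2+ induction 700 uM final; 20 hr ambient; luminescence.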
Hits are given with their value; n = inactive; u = inconclusive; x = not tested or not shown; ! = not confirmed by another sample; [ ] = dose if it differs, or a comment. The call rests on the fitted dose curve; in most records, active means well fitted curve in the direction sought with a large enough effect; inconclusive means small, poorly fitted or top-dose-only effect, or another doubt; inactive means no such curve, though single readings can be large; an effect the other way counts as inactive or inconclusive.

SMILES	TDP1 cell noCPT	TDP1 inh	VP16 counter	DT40 TDP1 CPT	RORg inh
C/C(=N\NC(=O)COc1ccc(C(C)(C)C)cc1)c1ccc(OC(F)F)cc1	u	n	u	n	u
COc1ccc(OC)c(/C=C2\SC(N3CCCCC3)=NC2=O)c1	5.8µM	x	n	7.3µM	n
COc1ccc(C2=C(N3CCN(c4cccc(C)c4C)CC3)c3ccccc3C2=O)cc1	u	n	x	16µM	x
O=C(Nc1c2c(nn1-c1ccccc1)CS(=O)(=O)C2)c1ccco1	n	n	n	n	n
CN1CCN(CCCNC(=O)c2ccc(/C=C3\Sc4ccccc4N(Cc4ccc(F)cc4)C3=O)cc2)CC1	16µM	n	n[10 µM]	u	u
COc1cccc2oc(-c3ccco3)cc(=O)c12	15µM	n	n	21µM	n
COc1ccc(NC(=O)CN2CCCCC2)c([N+](=O)[O-])c1	13µM	n	n	13µM	n
COC(=O)c1c(-c2ccc(C)cc2)csc1NC(=S)NC(=O)c1ccc(F)cc1	u	n	5.01µM	u	2.51µM
CC12CCC(C)(c3nc4ccccc4nc31)C2(C)C	n	n	n	n	n
Cc1ccc(CNC(=S)Nc2cc(C)ccc2OC(F)F)cc1	u	n	u	n	4.5µM
COc1ccccc1Oc1coc2cc(OCC(N)=O)ccc2c1=O	n	x	n	n	n
Cc1ccc(C2(C)NC(=O)N(CC(=O)N(c3ccccc3)C3CCS(=O)(=O)C3)C2=O)cc1 (stereo not drawn)	n	n	x	n	x
Cc1ccccc1NC(=O)CSc1n[nH]c(-c2ccccn2)n1	u	n	x	18µM	x
CCOc1cc(CNS(=O)(=O)c2ccc3c(c2)C(C)(C)C(=O)N3)cc(OCC)c1OCC	n	n	x	n	x
CC(C)(C)NC(=O)CSc1nnc(SCC(=O)NC(C)(C)C)s1	n	n	n	n	n
CCCN(CCC)c1nc(N)c(C#N)c(CC#N)c1C#N	23.1µM	n	n	14.6µM	n
O=C1C=CC2(O[C@H](c3ccccc3)[C@@H](c3ccccc3)O2)[C@H](Sc2ccccc2O)C1	0.58µM	x	x	0.46µM	x
Cc1ccc(O)c(N=Cc2ccc(C)s2)c1	n	n	n	n	n
CCCCC(=O)OC1CCC2C3CCc4cc(O)ccc4C3CC[C@]12C (stereo partly drawn)	x	n	u	x	n
CCN1c2ccccc2-c2nc(SCC(=O)NCc3ccc(C)cc3)ncc2S1(=O)=O	u	n	x	u	x
Cc1c(C(=O)N2CCCC2)sc2ncnc(NCCc3ccccn3)c12	n	x	x	n	x
Cc1nc(-c2cccc(F)c2)sc1CCNC(=O)c1ccc(F)c(F)c1	u	n	x	u	x
CCOC(=O)c1ccccc1NC(=O)c1cc2c(=O)oc3ccc(C)cc3c2s1	n	n	x	n	x
CCCNC(=O)CSc1nc(COc2ccccc2)nc2ccccc12	u	n	n	n	n
CCc1ccc(S(=O)(=O)/N=C2\C=C(Nc3ccc(C(=O)O)cc3)C(=O)c3ccccc32)cc1	23µM	n[0.0935 µM]	u	18µM	11µM
SMILES	TDP1 cell noCPT	TDP1 inh	VP16 counter	DT40 TDP1 CPT	RORg inh
Cc1ccc(C(=O)Nc2ccccc2N2CCCCC2)cc1[N+](=O)[O-]	16µM	n	n	u	n
O=C(NC(=S)N1CCOCC1)C12CCC3CC(CC(C3)C1)C2	n	n	1.8µM	n	1.3µM
O=C(Nc1nnc([C@H]2C[C@H](O)[C@@H](CO)O2)s1)c1cccc(Oc2ccccc2)c1	n	x	x	n	x
C=CCOn1c(-n2nc(C)cc2C)nc2ccccc2c1=O	n	x	n	n	u
CCCCOc1ccc(C(=O)Nc2nnc3n2CCS3)cc1	u	n	x	u	x
Cc1cccc(NC2=C(NC(=O)c3ccccc3)C(=O)c3ccccc3C2=O)c1	12µM	n	u	10µM	u
OC(CN1CCC(Cc2ccccc2)CC1)C(F)(F)F (stereo not drawn)	n	x	n	n	n
COc1ccccc1-c1cc(C(=O)Nc2cccnc2)no1	0.46µM	x	n	0.46µM	n
O=C(NCc1ccco1)C12CN(Cc3ccccc3)CC1C(c1cccc([N+](=O)[O-])c1)=NO2 (stereo not drawn)	18.4µM	n	n	u	u

Screening data deposited in PubChem by National Center for Advancing Translational Sciences (NCATS).
